# Sampled rows, rich in hits. Any-hit rate of the full collection: about 9.4%.
# ALDH1A1 block – ALDH1A1 (human) enzyme inhibition; P00352; Purified ALDH1A1, NADH fluorescence, propionaldehyde substrate; Potency, µM (titrated, usually from 75.3 µM), usual class: inhibitors; hit rate 7.3% among 220,000; active = well fitted inhibition curve with a large enough effect, not every such curve was filed as active; inconclusive = small, poorly fitted or top-dose-only effect, or another doubt; inactive = no such curve, though single readings can be large or run the other way
# IMPase inh – membrane-permeable compound that blocks inositol monophosphatase. P97697. CHO-M1 cells, IP1 accumulation, HTRF TR-FRET ratio. inhibition (IP1 accumulation), % at 46.1 µM. 120,000 tested, under 10 active; active = well fitted curve in the direction sought with a large enough effect in the signal ratio, not every such curve was filed as active; inconclusive = small, poorly fitted or top-dose-only effect, or a change in a side signal; inactive = no such curve, though single readings can be large or run the other way; the % refers to the signal ratio;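 note: cells stimulated with carbachol in lithium chloride buffer; higher means more IMPase inhibition seen as more IP1 and lower FRET ratio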
# Target sequence (P97697 whole entry, looked up): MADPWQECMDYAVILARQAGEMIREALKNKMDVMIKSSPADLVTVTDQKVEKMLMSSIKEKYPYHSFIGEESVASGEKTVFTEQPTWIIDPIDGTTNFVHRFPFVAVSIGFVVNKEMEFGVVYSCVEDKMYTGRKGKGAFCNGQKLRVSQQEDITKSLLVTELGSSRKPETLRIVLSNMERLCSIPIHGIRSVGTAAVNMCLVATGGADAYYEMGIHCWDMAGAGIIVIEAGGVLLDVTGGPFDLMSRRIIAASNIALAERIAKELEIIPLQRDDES
#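 CHO-M1 cells (CHO stably expressing M1 receptor), compound up to 46 uM final, stimulated with carbachol (50 uM as added) in buffer with 50mM LiCl, pH 7.4, 30 min at 37C. Cytosolic IP1 read by TR-FRET; AC50 from Hill fits.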
# HPGD block – blocks human HPGD enzyme activity | purified HPGD, NADH fluorescence kinetic, PGE2 substrate | P15428 | Potency, µM, hits mostly inhibitors | hit rate 4.3% among 150,000; active = well fitted inhibition curve with a large enough effect, not every such curve was filed as active; inconclusive = small, poorly fitted or top-dose-only effect, or another doubt; inactive = no such curve, though single readings can be large or run the other way
# Target sequence (P15428 whole entry, looked up): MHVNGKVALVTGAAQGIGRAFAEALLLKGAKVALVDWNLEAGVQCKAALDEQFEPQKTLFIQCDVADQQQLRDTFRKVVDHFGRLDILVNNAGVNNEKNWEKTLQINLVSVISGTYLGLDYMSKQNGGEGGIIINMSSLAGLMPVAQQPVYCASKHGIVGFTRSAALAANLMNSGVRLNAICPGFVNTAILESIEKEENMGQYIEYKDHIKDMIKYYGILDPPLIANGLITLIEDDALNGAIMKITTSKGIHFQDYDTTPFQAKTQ
#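 20 nM HPGD preincubated 15 min at room temperature with compound in 50 mM Tris-HCl pH 8, 0.01% Tween 20. Started with 1 mM NAD+ and 30 uM prostaglandin E2; NADH fluorescence (360/450 nm) read 5 times over 30-s intervals, last minus first.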
# HTT aggregate – inhibitors of mutant huntingtin aggregate formation in PC12 cells | Potency, µM (highest dose often 46.1 µM), usual class: inhibitors | PC12 HttQ103-GFP aggregates, Acumen cytometry, 40 h | hit rate 1.1% among 220,000; note: nearly all actives have a fitted effect of over 60% in size
#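 Compounds (qHTS titration) were added to PC12 cells expressing an ecdysone-driven HTT exon 1 Q103–GFP fusion after induction with 100 nM tebufenozide. Aggregate formation was measured as GFP objects in cell lysates.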
# IMPase Li inh – membrane-permeable IMPase blocker, potentiated with lithium; CHO-M1 cells, IP1 TR-FRET (IP-One), carbachol + lithium; AID 1457; hit rate 0.35% among 210,000; Potency, µM (highest dose often 59.4 µM), hits mostly inhibitors;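 note: IP1 builds up when IMPase is blocked and the TR-FRET signal falls; nearly all actives have a fitted effect of over 50% in size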
#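 CHO cells stably expressing M1 receptor (2000/well) were cultured 16–30 h, then exposed to compounds with a small lithium addition for 30 min at 37C. IP1 was measured by TR-FRET competition; AC50 from Hill fits.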
# HTT cytoprotect – protects HTT-Q103 PC12 cells, measured by ATP. PC12 HTT-Q103 induced, cytoprotection, ATP luminescence, 40 h. Potency, µM (doses to about 56.4 µM), usual class: activators. hit rate 0.14% among 230,000; note: nearly all actives have a fitted effect of over 45% in size
#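 ATP quantification (ATPlite) reports survival of PC12 cells in which tebufenozide, 100 nM final, switches on Htt exon 1 with 103 glutamines linked to GFP; compounds are titrated.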
# Numbers stand for hits; – = inactive; ? = inconclusive; · = not tested or not shown; [ ] = dose if it differs, or a comment. Unless noted, calls come from the whole dose curve; as a rule, active = well fitted curve in the direction sought with a large enough effect; inconclusive = small, poorly fitted or top-dose-only effect, or another doubt; inactive = no such curve, though single readings can be large; an effect the other way counts as inactive or inconclusive.
SMILES,ALDH1A1 block,IMPase inh,HPGD block,HTT aggregate,IMPase Li inh,HTT cytoprotect
CCCCN1C(=O)C(NC(C)=O)c2cc(Br)ccc21 (stereo not drawn),0.18µM,–,–,–,–,–
CC1CC(C)CN(C(=O)c2cc3cc(Br)cc(Br)c3o2)C1 (stereo not drawn),?,·,·,?,–,–[10 µM]
Cn1cc(C=C2C(=O)CC(C)(C)CC2=O)c2ccccc21,1.3µM,–,–,0.025µM,–,·
COc1ccc(NC(=S)Nc2cccc3cnccc23)cc1,25µM,·,–,–,–,·
COCCn1c(SCCCc2ccccc2)nc2c1c(=O)[nH]c(=O)n2C,20µM,–,·,–,·,–
CC(C)C(=O)Nc1nnc(SCC(=O)NCc2ccc3c(c2)OCO3)s1,–,·,·,–,–,–
Oc1ccc(/C=N/n2c(-c3ccco3)csc2=Nc2cccnc2)c(O)c1,–,·,–,?,–,–[10 µM]
CCOC(=O)C1=C(C)NC(=S)NC1c1ccc(C)s1 (stereo not drawn),2.5µM,·,·,–,–,–[10 µM]
O=S(=O)(CCSc1nc2ccccc2o1)Cc1ccccc1,20µM,–,–,–,–,–[0.074 µM]
O=C1NN(c2ccc(F)c(Cl)c2)C(=O)/C1=C\c1cccc(OC(=O)c2cccs2)c1,?,–,10µM,–,–,–
COC(=O)CSc1c(-c2ccccc2)c2cc(Cl)ccc2[nH]c1=O,?,–,–,–,–,–
CCN(CC)S(=O)(=O)c1ccc(Oc2ccc(S(=O)(=O)N(CC)CC)cc2)cc1,–,–,–,2.8µM,–,–
Nc1nc(SCC(=O)N2CCc3ccccc3C2)[nH]c(=O)c1-c1ccccc1,22.4µM,–,–,–,–,–[0.074 µM]
O=C1C(Cl)=C(NCC2CCCO2)C(=O)N1C1CCCCC1 (stereo not drawn),4µM,–,–,–,–,–
COc1ccc(-n2c(=S)[nH]c3cc(C(=O)NCCCN4CCCC4=O)ccc3c2=O)cc1,18µM,–,–,–,–,–
CCC1(C(=O)OC)NC(c2ccco2)C2C(=O)N(c3ccc(F)cc3)C(=O)C21 (stereo not drawn),18µM,·,·,–[9.22 µM],–,–[10 µM]
CN(C)C1C(=O)C(C(N)=O)C(=O)C2(O)C(=O)C3C(=O)c4c(O)ccc(Cl)c4C(O)C3CC12 (stereo not drawn),–,·,–,·,10µM,?
COCCOC(=O)c1[nH]c2c(c1C)C(=O)CC(c1ccc(N(C)C)cc1)C2 (stereo not drawn),14µM,–,–,–,–,–[10 µM]
O=C(CSc1nc2ccccc2[nH]1)N1CCN(S(=O)(=O)c2ccc(Cl)cc2)CC1,–,–,–,–,–,–
Cc1cccc(-n2cnc3cc(C(=O)N4CCc5ccccc54)ccc32)c1,?,·,22.4µM,–,–,–[10 µM]
OCCNc1cc(-n2nc(-c3ccccc3)cc2-c2ccccc2)ncn1,–,–,–,–,–,–
COc1ccc(NC(=S)NC(=O)/C=C/c2ccco2)cc1,7.08µM,·,·,–,–,–
Cc1sc(NC(=O)CCl)c(C(=O)c2ccccc2)c1C,0.71µM,–[1.84 µM],28µM,?,–,–[10 µM]
CC(=O)N1c2ccccc2C(C)(c2ccc(C)cc2)CC1(C)C (stereo not drawn),·,–,·,·,·,·
COc1ccc(C)cc1NC(=O)CC1COc2ccccc2O1 (stereo not drawn),–,·,·,–,–,–
SMILES,ALDH1A1 block,IMPase inh,HPGD block,HTT aggregate,IMPase Li inh,HTT cytoprotect
COc1cc(-c2nc(S(=O)(=O)c3ccccc3)c(N3CCOCC3)o2)cc(OC)c1OC,10µM,–,–,–,–,–
Cc1sc2nc(SCC(=O)NCc3ccco3)n(-c3ccccc3)c(=O)c2c1C,–,–,–,–,–,–
OCCN1CCN(C(=S)c2ccc(Cl)c(Cl)c2)CC1,?,–,14.1µM,–,–,–[1.9 µM]
CCN1CCN(Cc2nc3c(c(=O)n(C)c(=O)n3C)n2Cc2ccccc2Cl)CC1,–,–,–,–,–,–
COc1cccc(Nc2ncc3nc(-c4ccccc4)c(=O)n(C[C@H]4CCCO4)c3n2)c1,–,·,–,·,–,–
CC(=O)Nc1ccc(S(=O)(=O)N(Cc2ccco2)CC2CCCO2)cc1 (stereo not drawn),13µM,–,–,–,–,–
CCCCNc1nc(C)nc2c1nc(-c1ccccc1)n2CCN(C)C,?,·,?,·,–,–
COC(=O)NC(c1cccc(C)c1)[C@@]1(C(=O)OC)CCCC1=O (stereo partly drawn),–[13.5 µM],·,·,·,·,–[10 µM]
CSc1ccccc1C(=O)Nc1nccs1,?,–,15.8µM,–[9.22 µM],–,–
CCCCCCC(=O)N/N=C/Cc1ccccc1,13µM,–,–,–,–,–
COc1cc(NC(=O)CCN2CCN(c3ccccc3F)CC2)cc(OC)c1,–,–,–,–,–,–[10 µM]
COc1cc2c3nnc(-c4ccc(F)cc4)c-3cn(Cc3ccccc3F)c2cc1OC,–,·,·,7.1µM,–,–
COc1ccccc1NC(=O)CN1CCN(CC(=O)Nc2ccc(F)cc2)CC1,25µM,–,–,–,–,–
S=C(Nc1ccc2c(c1)OCO2)Nc1ccc2c(c1)OCO2,?,·,–,–,–,–[10 µM]
CC1=NN(c2ccc(Cl)cc2)C(=O)C1C(c1ccccc1O)c1c(C)[nH]n(-c2ccc(Cl)cc2)c1=O (stereo not drawn),7.5µM,–,7.9µM,?,–,–[10 µM]
COc1cccc(C2=CC(c3cc(OC)ccc3OC)n3nnnc3N2)c1 (stereo not drawn),25.1µM,–,–,–,–,–
CCCSc1nc(-n2ncc(C#N)c2N)c2c3c(sc2n1)CCC(C)C3 (stereo not drawn),3.98µM,–,?,?,–,–
O=C(NCc1ccccn1)c1cccc(NS(=O)(=O)c2ccccc2F)c1,1.3µM,·,–,–,–,–[10 µM]
O=C1N=C(N2CCOCC2)S/C1=C\c1cccs1,?,·,·,–[9.22 µM],–,–[10 µM]
COc1cccc(NC(=O)CCN2CCN(CCO)CC2)c1,·,–,·,·,·,·
Nc1nc2c(ncn2C2OC(CO)CC2O)c(=O)[nH]1 (stereo not drawn),–,·,–,·,–,·
O=C(C1=C(O)C(=O)N(CCc2ccccc2)C1c1cccs1)c1ccco1 (stereo not drawn),–,·,·,–,–,–
Cc1ccc(OCCCCN2CCCC(C)C2)c([N+](=O)[O-])c1 (stereo not drawn),32µM,·,·,–,–,–
Cc1ccc(NC(=O)c2ccc([N+](=O)[O-])o2)cc1S(=O)(=O)N1CCOCC1,?,·,·,?,–,·
CCCN1C(=O)/C(=C\C=C2/C=CN(CC)c3ccccc32)SC1=S,5.01µM,–,–,–,–,–[10 µM]
Cc1ccc(-c2nnc(SCc3nc4ccccc4[nH]3)n2Cc2ccco2)cc1,16µM,–,–,–,–,–
COc1cc2ncnc(NCc3ccccc3)c2cc1OC,–,–,?,?,–,–[10 µM]
Cc1ccc(C(=O)Oc2oc(-c3ccco3)nc2C=Nc2ccccc2)cc1,?,–,7.1µM,–,–,–
O=C(Nc1nnc(SCc2c(Cl)cccc2Cl)s1)C1CC(=O)N(c2ccc3c(c2)OCCO3)C1 (stereo not drawn),3.55µM,·,·,–,–,–[10 µM]
CC(C)CO/N=C1/C[C@@H](O)[C@@H](O)[C@@H]2[C@@H]3C(=O)N(Cc4ccc5c(c4)OCO5)C(=O)[C@H]3CC[C@@H]12,–[13.5 µM],·,·,·,·,–[10 µM]
